Data reported in PubChem BioAssay (Tox21).
Several values for one entry are separate records, joined by “and”; a condition that tells them apart may be missing. Identical values can stand only once. Inconclusive results are not listed. Entries that show only a call come without a potency. Activity calls are given as the source filed them. Unless noted, the call rests on the fitted dose curve; in most records, active means well fitted curve in the direction sought with a large enough effect in the repeat runs; inconclusive means weak or mixed curves; inactive means no such curve, though single readings can be large; an effect the other way counts as inactive or inconclusive.

Experiments:
[1] = qHTS assay to identify aromatase inhibitors - cell viability counter screen (AID 743084);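 further: cells stimulated with testosterone during compound exposure; nearly all actives have a fitted effect of over 55% in size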; further: potency means the concentration at half of the fitted maximal effect
[2] = target: Aryl hydrocarbon receptor (Homo sapiens) (UniProt P35869); assay: qHTS assay to identify small molecule that activate the aryl hydrocarbon receptor (AhR) signaling pathway (AID 743085); further: nearly all actives have a fitted effect of over 15% in size; further: potency means the concentration at half of the fitted maximal effect;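 on activation: HG2L7.5c1 human HepG2 liver cells with stably integrated DRE-driven firefly reporter; series mostly up to about 70 µM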
Aryl hydrocarbon receptor (Homo sapiens), sequence (P35869 whole entry, looked up): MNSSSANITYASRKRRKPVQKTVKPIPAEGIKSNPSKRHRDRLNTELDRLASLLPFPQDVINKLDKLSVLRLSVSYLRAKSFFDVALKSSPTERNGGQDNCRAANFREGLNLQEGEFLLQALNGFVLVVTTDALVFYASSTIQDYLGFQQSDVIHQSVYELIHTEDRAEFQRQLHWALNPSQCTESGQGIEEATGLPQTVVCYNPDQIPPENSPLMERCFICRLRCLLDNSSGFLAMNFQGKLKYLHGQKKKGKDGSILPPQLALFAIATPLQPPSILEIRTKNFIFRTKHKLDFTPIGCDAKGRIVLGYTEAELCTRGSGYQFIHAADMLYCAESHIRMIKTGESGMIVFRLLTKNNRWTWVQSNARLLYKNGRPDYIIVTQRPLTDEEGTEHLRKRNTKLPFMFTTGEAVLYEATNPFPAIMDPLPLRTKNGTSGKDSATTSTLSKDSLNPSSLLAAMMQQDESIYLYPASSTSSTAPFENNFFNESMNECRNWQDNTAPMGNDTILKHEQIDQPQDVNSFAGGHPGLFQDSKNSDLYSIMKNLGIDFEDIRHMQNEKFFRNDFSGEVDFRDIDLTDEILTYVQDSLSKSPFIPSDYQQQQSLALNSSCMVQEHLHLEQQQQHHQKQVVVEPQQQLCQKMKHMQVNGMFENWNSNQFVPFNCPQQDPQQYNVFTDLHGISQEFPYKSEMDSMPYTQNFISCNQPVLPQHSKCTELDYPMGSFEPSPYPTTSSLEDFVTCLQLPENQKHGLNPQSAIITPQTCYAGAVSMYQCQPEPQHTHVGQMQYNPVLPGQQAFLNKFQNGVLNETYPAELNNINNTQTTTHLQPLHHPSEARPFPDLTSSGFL
In short: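 Reporter assay in engineered HepG2 line HG2L7.5c1, whose plasmid carries twenty dioxin responsive elements upstream of firefly luciferase. Treatment lasted 24 h at 37C; ONE-Glo luminescence gauged induction.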

[3] = qHTS assay to identify small molecule that activate the aryl hydrocarbon receptor (AhR) signaling pathway - cell viability counter screen (AID 743086); further: nearly all actives have a fitted effect of over 45% in size; further: potency means the concentration at half of the fitted maximal effect
In short: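 Cytotoxicity counter screen: CellTiter-Fluor signal (30 min, 37 C) in 4000 HepG2 cells/well carrying the DRE-luciferase reporter, following 24 h compound exposure at 37 C.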

[4] = target: Peroxisome proliferator-activated receptor gamma (Homo sapiens) (UniProt P37231); assay: qHTS assay to identify small molecule agonists of the peroxisome proliferator-activated receptor gamma (PPARg) signaling pathway (AID 743094; active means well fitted activation curve with a large enough effect in the signal ratio in the repeat runs, not every such curve was filed as active; the % refers to the signal ratio; further: potency means the concentration at half of the fitted maximal effect)
Peroxisome proliferator-activated receptor gamma (Homo sapiens), sequence (P37231 whole entry, looked up): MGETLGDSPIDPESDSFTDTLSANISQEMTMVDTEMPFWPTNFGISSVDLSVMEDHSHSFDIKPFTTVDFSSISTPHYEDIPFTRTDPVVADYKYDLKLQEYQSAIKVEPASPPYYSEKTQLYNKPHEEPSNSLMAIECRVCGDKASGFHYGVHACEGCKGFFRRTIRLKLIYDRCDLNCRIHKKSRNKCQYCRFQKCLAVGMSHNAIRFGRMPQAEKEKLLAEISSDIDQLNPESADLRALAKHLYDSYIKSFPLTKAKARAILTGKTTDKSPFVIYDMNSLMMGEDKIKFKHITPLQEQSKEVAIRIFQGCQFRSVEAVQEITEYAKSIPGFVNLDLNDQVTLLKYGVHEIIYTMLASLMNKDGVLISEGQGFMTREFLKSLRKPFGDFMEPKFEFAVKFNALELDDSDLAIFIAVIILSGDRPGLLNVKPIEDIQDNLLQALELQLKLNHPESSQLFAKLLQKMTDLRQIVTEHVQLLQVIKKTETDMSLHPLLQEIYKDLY
In short: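 Reporter activation was scored by fluorescence of cleaved LiveBLAzer B/G substrate (1 h, room temperature) in PPARg-bla HEK293H cells previously treated 17 h at 37C with DMSO-dissolved compounds.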

[5] = target: Peroxisome proliferator-activated receptor gamma (Homo sapiens) (UniProt P37231); assay: qHTS assay to identify small molecule antagonists of the peroxisome proliferator-activated receptor gamma (PPARg) signaling pathway (AID 743191; calls by dose curve; further: nearly all actives have a fitted effect of over 30% in size; further: potency means the concentration at half of the fitted maximal effect)
In short: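 Beta-lactamase reporter under UAS control in HEK293H PPARg-bla cells; compound treatment 17 h at 37C. Read-out: fluorescence intensity after 1 h room-temperature incubation with LiveBLAzer B/G FRET substrate.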

[6] = qHTS assay to identify small molecule antagonists of the peroxisome proliferator-activated receptor gamma (PPARg) signaling pathway - cell viability counter screen (AID 743194); details: Potency: co-treated with 50 nM rosiglitazone unless noted; further: nearly all actives have a fitted effect of over 55% in size; further: potency means the concentration at half of the fitted maximal effect
In short: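 Viability was measured as CellTiter-Glo luminescence in GeneBLAzer PPARg UAS-bla HEK293H cells. These cells had been exposed 17 h at 37 C to compounds together with rosiglitazone at 50 nM final, with the beta-lactamase readout taken in the same wells.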

[7] = qHTS assay for small molecule agonists of the antioxidant response element (ARE) signaling pathway (AID 743202; active means well fitted activation curve with a large enough effect in the signal ratio in the repeat runs, not every such curve was filed as active; the % refers to the signal ratio)
In short: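 Beta-lactamase reporter activity, read as fluorescence intensity, reflects ARE/Nrf2 pathway induction in HepG2 cells after 16 h compound exposure at 37 C; substrate loading was 2 h at room temperature.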

[8] = qHTS assay for small molecule agonists of the antioxidant response element (ARE) signaling pathway - cell viability counter screen (AID 743203; calls by dose curve; further: nearly all actives have a fitted effect of over 55% in size; further: potency means the concentration at half of the fitted maximal effect)
In short: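 Viability counter screen: stably transfected ARE-bla HepG2 line, 16 hrs compound exposure at 37C/5% CO2, ATP-based CellTiter-Glo luminescence measured in the reporter wells.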

[9] = qHTS assay for small molecule activators of the heat shock response signaling pathway - cell viability counter screen (AID 743209); further: nearly all actives have a fitted effect of over 50% in size; further: potency means the concentration at half of the fitted maximal effect
In short: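 Viability of HSE-bla HeLa cells is measured with CellTiter-Glo in the wells already used for the reporter read. Compound exposure lasts 5 h at 37 C, and luminescence is read after 30 min at room temperature.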

[10] = qHTS assay for small molecule activators of the heat shock response signaling pathway (AID 743210; active means well fitted activation curve with a large enough effect in the signal ratio in the repeat runs, with a control signal flat, not every such curve was filed as active; the % refers to the signal ratio;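 further: HeLa cells with beta-lactamase reporter driven by heat shock elements; series mostly up to about 63 µM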)
In short: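 Fluorescence from a cleaved B/G FRET substrate (2.5 h, room temp) reports HSE-driven beta-lactamase in HeLa cells treated 5 h at 37 C with DMSO-dissolved compounds.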

[11] = qHTS assay to identify small molecule agonists of the peroxisome proliferator-activated receptor delta (PPARd) signaling pathway - cell viability counter screen (AID 743211); further: nearly all actives have a fitted effect of over 55% in size; further: potency means the concentration at half of the fitted maximal effect
In short: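 Multiplexed format: after the 2 h room-temperature LiveBLAzer B/G FRET step, CellTiter-Glo was added to the same wells. Luminescence after 30 min gave cell viability; compound exposure was 17 h at 37C.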

[12] = qHTS assay to identify small molecule antagonists of the peroxisome proliferator-activated receptor delta (PPARd) signaling pathway - cell viability counter screen (AID 743213); further: nearly all actives have a fitted effect of over 50% in size; further: potency means the concentration at half of the fitted maximal effect
In short: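 Cytotoxicity counter screen: CellTiter-Glo luminescence read 30 min after addition, in the same wells as the reporter assay. There, PPARd UAS-bla HEK293H cells (3000/well) were treated 17 h at 37 C with compound and 300 nM L165041.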

[13] = qHTS assay to identify small molecule agonists of the farnesoid-X-receptor (FXR) signaling pathway - cell viability counter screen (AID 743218); further: nearly all actives have a fitted effect of over 45% in size; further: potency means the concentration at half of the fitted maximal effect
In short: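 Viability of FXR-bla HEK 293T cells is measured by ATP-based CellTiter-Glo luminescence following 16 h compound treatment at 37 C and a prior 2 h room-temperature beta-lactamase substrate step.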

[14] = qHTS assay to identify small molecule antagonists of the farnesoid-X-receptor (FXR) signaling pathway - cell viability counter screen (AID 743221; active means well fitted cell-killing curve with a large enough effect in the repeat runs, not every such curve was filed as active; further: nearly all actives have a fitted effect of over 50% in size; further: potency means the concentration at half of the fitted maximal effect)
In short: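 CellTiter-Glo, 30 min RT, luminescence; same wells as the LiveBLAzer FRET read. Cells: FXR-UAS-bla HEK 293T. Treatment: compound with chenodeoxycholic acid 50 uM final, 16 h at 37 C.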

[15] = target: Vitamin D3 receptor (Homo sapiens) (UniProt P11473); assay: qHTS assay to identify small molecule agonists of the vitamin D receptor (VDR) signaling pathway (AID 743222; calls by dose curve)
Vitamin D3 receptor (Homo sapiens), sequence (P11473 whole entry, looked up): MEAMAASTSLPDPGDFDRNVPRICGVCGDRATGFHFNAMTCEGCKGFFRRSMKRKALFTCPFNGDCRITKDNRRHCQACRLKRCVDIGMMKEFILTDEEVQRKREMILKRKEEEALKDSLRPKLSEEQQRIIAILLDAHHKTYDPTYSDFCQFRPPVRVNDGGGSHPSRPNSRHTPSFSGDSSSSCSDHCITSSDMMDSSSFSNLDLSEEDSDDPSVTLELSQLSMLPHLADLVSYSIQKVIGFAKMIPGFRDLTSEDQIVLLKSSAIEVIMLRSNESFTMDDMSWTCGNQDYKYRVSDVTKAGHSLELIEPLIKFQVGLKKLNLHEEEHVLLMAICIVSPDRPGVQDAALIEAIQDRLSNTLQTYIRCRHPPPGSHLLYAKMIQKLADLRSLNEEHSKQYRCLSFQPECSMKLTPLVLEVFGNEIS
In short: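 Fluorescence from cleaved LiveBLAzer B/G FRET substrate served as readout. VDR-bla cells had been treated 16 h at 37C with test compounds in DMSO, following a 4 h settling period, and substrate was loaded for 2 h at RT.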

[16] = target: Vitamin D3 receptor (Homo sapiens) (UniProt P11473); assay: qHTS assay to identify small molecule antagonists of the vitamin D receptor (VDR) signaling pathway (AID 743223; active means well fitted inhibition curve with a large enough effect in the signal ratio in the repeat runs, not every such curve was filed as active; the % refers to the signal ratio)
In short: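 After VDR-bla cells are plated and left 4 h at 37C, DMSO-dissolved compounds and 3 nM (final) calcitriol agonist are added. Incubation continues 16 h at 37C; FRET beta-lactamase substrate then develops 2 h at room temperature.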

[17] = target: Peroxisome proliferator-activated receptor delta (Homo sapiens) (UniProt Q03181); assay: qHTS assay to identify small molecule agonists of the peroxisome proliferator-activated receptor delta (PPARd) signaling pathway (AID 743212; calls by dose curve;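 further: HEK293H cells with PPARd UAS beta-lactamase reporter GeneBLAzer system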)
Peroxisome proliferator-activated receptor delta (Homo sapiens), sequence (Q03181 whole entry, looked up): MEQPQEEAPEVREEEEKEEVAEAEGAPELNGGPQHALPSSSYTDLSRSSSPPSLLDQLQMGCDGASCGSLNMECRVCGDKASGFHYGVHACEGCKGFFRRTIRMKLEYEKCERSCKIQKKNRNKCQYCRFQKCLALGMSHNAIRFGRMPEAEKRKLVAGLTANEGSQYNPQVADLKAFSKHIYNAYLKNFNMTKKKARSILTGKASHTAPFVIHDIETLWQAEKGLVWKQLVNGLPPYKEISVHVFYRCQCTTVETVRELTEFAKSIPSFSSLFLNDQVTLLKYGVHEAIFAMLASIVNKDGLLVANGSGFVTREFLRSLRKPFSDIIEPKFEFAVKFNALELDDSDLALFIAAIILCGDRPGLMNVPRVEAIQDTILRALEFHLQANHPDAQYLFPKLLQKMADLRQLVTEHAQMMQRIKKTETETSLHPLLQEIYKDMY
In short: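 Steps: seed PPARd-bla HEK293H cells; incubate 5 h, 37 C, 5% CO2; add compounds in DMSO; incubate, 37 C; add LiveBLAzer B/G FRET substrate; hold 2 h at room temperature; measure fluorescence.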

[18] = target: Peroxisome proliferator-activated receptor delta (Homo sapiens) (UniProt Q03181); assay: qHTS assay to identify small molecule antagonists of the peroxisome proliferator-activated receptor delta (PPARd) signaling pathway (AID 743215; active means well fitted inhibition curve with a large enough effect in the signal ratio in the repeat runs, not every such curve was filed as active; the % refers to the signal ratio;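 further: cells stimulated with agonist L165041 at 300 nM final during compound exposure; series mostly up to about 62 µM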)
In short: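 Plated HEK293H PPARd-bla cells rested 5 h at 37 C and 5% CO2. Compound, then agonist L165041 at 300 nM final, was added; 17 h at 37 C followed. Substrate loading, 2 h room temperature, fluorescence measured.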

[19] = target: Bile acid receptor (Homo sapiens) (UniProt Q96RI1); assay: qHTS assay to identify small molecule antagonists of the farnesoid-X-receptor (FXR) signaling pathway (AID 743217; active means well fitted inhibition curve with a large enough effect in the signal ratio in the repeat runs, not every such curve was filed as active; the % refers to the signal ratio)
Bile acid receptor (Homo sapiens), sequence (Q96RI1 whole entry, looked up): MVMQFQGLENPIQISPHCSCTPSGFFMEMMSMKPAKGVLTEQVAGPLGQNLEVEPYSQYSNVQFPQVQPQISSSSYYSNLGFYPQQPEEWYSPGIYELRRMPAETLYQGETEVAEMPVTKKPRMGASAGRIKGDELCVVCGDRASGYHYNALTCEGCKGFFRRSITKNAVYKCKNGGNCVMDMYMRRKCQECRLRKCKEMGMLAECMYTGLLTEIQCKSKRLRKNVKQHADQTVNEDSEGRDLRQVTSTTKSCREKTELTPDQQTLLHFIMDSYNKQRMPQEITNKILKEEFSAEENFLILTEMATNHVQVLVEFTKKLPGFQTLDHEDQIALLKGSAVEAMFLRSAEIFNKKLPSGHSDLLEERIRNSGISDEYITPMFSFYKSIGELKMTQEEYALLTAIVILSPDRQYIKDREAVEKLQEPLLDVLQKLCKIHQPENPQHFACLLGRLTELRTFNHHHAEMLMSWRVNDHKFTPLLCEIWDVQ
In short: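 Screen of the Tox21 10K library in quantitative HTS format using FXR-UAS-bla HEK 293T reporter cells. Agonist chenodeoxycholic acid, 50 uM final, added with compounds; 16 h incubation at 37 °C; beta-lactamase FRET fluorescence measured.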

[20] = target: Bile acid receptor (Homo sapiens) (UniProt Q96RI1); assay: qHTS assay to identify small molecule agonists of the farnesoid-X-receptor (FXR) signaling pathway (AID 743220; active means well fitted activation curve with a large enough effect in the signal ratio in the repeat runs, not every such curve was filed as active; the % refers to the signal ratio)
In short: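 FXR-UAS-bla HEK 293T cells carrying a UAS-driven beta-lactamase reporter were plated for 5 h at 37C/5% CO2, then exposed to DMSO-dissolved Tox21 10K compounds for 16 h at 37C. A LiveBLAzer B/G FRET substrate was loaded for 2 h at room temperature before fluorescence reading.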

Row | Compound | Potency [1] | Potency [2] | Potency [3] | Potency [4] | Potency [5] | Potency [6] | Potency [7] | Potency [8] | Potency [9] | Potency [10] | Potency [11] | Potency [12] | Potency [13] | Potency [14] | Potency [15] | Potency [16] | Potency [17] | Potency [18] | Potency [19] | Potency [20]
1 | COc1nc(C)nc(NC(=O)NS(=O)(=O)c2ccccc2Cl)n1 | inactive | inactive | inactive | inactive | inactive | inactive | inactive | inactive | inactive | inactive | inactive | inactive | inactive | inactive | inactive | inactive |  |  |  | 
2 | Clc1ccc(C(c2ccc(Cl)cc2)C(Cl)Cl)cc1 | inactive | inactive | inactive | inactive |  | 24.9 µM (active) and 38.9 µM (active) |  | 54.5 µM (active) | 49 µM (active) |  | 44.4 µM (active) |  |  | inactive | inactive | inactive | inactive | inactive |  | 
3 | O=C(Cl)c1ccccc1F | inactive | inactive | inactive | inactive | inactive | inactive | inactive | inactive | inactive |  | inactive |  | inactive | inactive | inactive | inactive | inactive | inactive | inactive | 
4 | CCC(C)Nc1c([N+](=O)[O-])cc(C(C)(C)C)cc1[N+](=O)[O-] (stereo not given) | inactive | inactive | inactive | inactive | inactive | inactive |  | inactive | inactive |  | inactive | inactive | inactive | inactive |  | inactive | inactive | inactive |  | 
5 | BrCC(Br)(Br)Br | inactive | inactive | inactive | inactive | inactive |  |  |  | inactive |  |  | inactive | inactive | inactive | inactive | inactive | inactive | inactive |  | inactive
6 | N#Cc1sc2c(=O)c3ccccc3c(=O)c=2sc1C#N | 4.33 µM (active) | 1.93 µM (active) | 6.86 µM (active) | inactive | 12.3 µM (active) | 19.5 µM (active) |  | 8.63 µM (active) | 1.95 µM (active) |  | 7.76 µM (active) | 12.3 µM (active) | 34.7 µM (active) | 34.7 µM (active) |  |  |  |  |  | inactive
7 | COc1cnc(OC)n2nc(NS(=O)(=O)c3c(OCC(F)F)cccc3C(F)(F)F)nc12 | inactive | inactive | inactive | inactive | inactive | inactive | inactive | inactive | inactive |  | inactive |  |  | inactive |  |  | inactive | inactive |  | 
8 | O=[N+]([O-])c1ccc(CCl)cc1 | inactive | inactive | inactive | inactive |  | inactive |  | inactive | inactive | inactive | inactive | inactive |  | inactive | inactive | inactive |  | inactive |  | 
9 | COC(=O)C(C)N(C(=O)c1ccco1)c1c(C)cccc1C (stereo not given) | inactive | inactive | inactive | inactive | inactive | inactive | inactive | inactive | inactive | inactive | inactive | inactive | inactive | inactive | inactive | inactive |  | inactive |  | 
10 | CC(C)NCC(O)c1ccccc1Cl (stereo not given) | inactive | inactive | inactive | inactive | inactive | inactive | inactive | inactive | inactive | inactive | inactive | inactive | inactive | inactive |  |  |  | inactive |  | 
11 | O=[N+]([O-])c1ccccc1-c1ccccc1 | inactive | inactive | inactive | inactive | inactive | inactive | inactive | inactive | inactive | inactive | inactive | inactive | inactive | inactive |  |  |  |  |  | 
12 | O=S1(=O)OCC2C(CO1)C1(Cl)C(Cl)=C(Cl)C2(Cl)C1(Cl)Cl (stereo not given) | 61.1 µM (active) | inactive | inactive | inactive | inactive | inactive |  | inactive |  |  |  |  |  |  |  |  | inactive | inactive |  | inactive
13 | CN/C(=N\[N+](=O)[O-])NCc1cnc(Cl)s1 | inactive | inactive | inactive | inactive | inactive | inactive | inactive | inactive | inactive | inactive | inactive | inactive | inactive | inactive | inactive | inactive |  |  |  | 
14 | N#Cc1ccc(N(CC(N)=O)CC(F)(F)F)cc1C(F)(F)F | inactive | inactive | inactive | 0.692 µM (active) |  | inactive | inactive | inactive | inactive | inactive |  | inactive | inactive | inactive | inactive | inactive | inactive | inactive | inactive | 
15 | COC(=O)c1cc(Oc2ccc(Cl)cc2Cl)ccc1[N+](=O)[O-] | inactive | inactive | inactive | inactive | 43.6 µM (active) | inactive | inactive | inactive | inactive |  | inactive | inactive | inactive | inactive | inactive |  |  | inactive | inactive | 
16 | COP(=S)(OC)Oc1ccc([N+](=O)[O-])c(C)c1 | inactive | 48.6 µM (active) | inactive | inactive | inactive | inactive |  | inactive | inactive |  | inactive |  | inactive | inactive |  | inactive |  | inactive | inactive | inactive
